# Test results published in PubChem BioAssay AID2603 (Johns Hopkins Ion Channel Center, 2010).
# Results with a measured potency or affinity are listed apart.
# Target: Potassium voltage-gated channel subfamily KQT member 2 (Rattus norvegicus) (UniProt O88943)
# Assay: KCNQ2 channel potentiators, dose response, mechanism study for KCNQ2 potentiator project, cell-based, automated electrophysiology (AID 2603)
# Conditions: KCNQ2-CHO cells, automated patch clamp current potentiation; at 30 µM (top of the series)
# Potassium voltage-gated channel subfamily KQT member 2 (Rattus norvegicus), sequence (O88943 whole entry, looked up): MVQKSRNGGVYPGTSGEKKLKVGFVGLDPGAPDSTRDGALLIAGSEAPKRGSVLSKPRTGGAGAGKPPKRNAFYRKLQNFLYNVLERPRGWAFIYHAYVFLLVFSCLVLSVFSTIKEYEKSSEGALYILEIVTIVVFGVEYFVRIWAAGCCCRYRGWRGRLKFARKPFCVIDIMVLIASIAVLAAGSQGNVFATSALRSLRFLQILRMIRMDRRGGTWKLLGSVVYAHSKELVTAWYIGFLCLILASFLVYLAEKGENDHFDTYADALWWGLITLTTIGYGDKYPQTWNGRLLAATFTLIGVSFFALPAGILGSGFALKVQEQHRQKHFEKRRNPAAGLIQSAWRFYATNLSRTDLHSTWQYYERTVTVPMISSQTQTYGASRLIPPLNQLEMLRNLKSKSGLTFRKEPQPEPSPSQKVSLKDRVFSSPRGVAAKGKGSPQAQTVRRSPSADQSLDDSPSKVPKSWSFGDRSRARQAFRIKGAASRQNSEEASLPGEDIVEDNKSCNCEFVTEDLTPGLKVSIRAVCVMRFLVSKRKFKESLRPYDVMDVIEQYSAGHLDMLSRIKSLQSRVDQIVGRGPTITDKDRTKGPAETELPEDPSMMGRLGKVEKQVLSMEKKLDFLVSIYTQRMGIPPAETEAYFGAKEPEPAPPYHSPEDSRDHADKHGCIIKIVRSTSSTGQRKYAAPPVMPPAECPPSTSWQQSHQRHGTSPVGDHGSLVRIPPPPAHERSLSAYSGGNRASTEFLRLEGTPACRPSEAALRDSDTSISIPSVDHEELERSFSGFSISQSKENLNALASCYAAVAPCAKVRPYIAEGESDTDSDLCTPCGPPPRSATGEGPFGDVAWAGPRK
smiles,measurement,value
O=c1[nH]sc2cc(F)ccc12,potentiation,102
